From PubChem BioAssay AID1963321 (National Center for Advancing Translational Sciences (NCATS), 2024)
Inconclusive results are not listed. Where a call stands in place of a potency, no number is given. The source made the active and inactive calls. The call rests on the fitted dose curve.

The molecules below were run against cAMP-dependent protein kinase catalytic subunit alpha (Homo sapiens) (UniProt P17612) (assay: Protein Kinase A (PKA-HiBiT) enzymatic inhibition screen - Functional assay). Details: luminescence; series mostly up to 57.5 µM.
Description: National Center for Advancing Translational Sciences (NCATS),
National Institute of Health (NIH), Maryland
Discovery and optimization of novel protein-binding ligands underlies many of the methods and applications of biology, drug discovery, clinical diagnostics, and environmental toxicology. Assays for detecting the interaction of, for example, a molecule with a macromolecular target also referred to here as the target of interest (TOI) is dependent on a compatible output technology. Depending on the nature and knowledge surrounding the TOI, whether a receptor, enzyme, regulatory subunit or scaffold, or a sequence-defined nucleic acid folded into a complex tertiary structure, assay strategies can vary widely.
Here we exploit ligand-biased changes in the structural dynamics of the target protein to control reporter alpha complementation allowing a non-competitive, non-functional, non-separation measure of ligand-target interaction.
Using a chemical library of >1,200 compounds enriched for scaffolds known to be associated with the inhibition of firefly luciferase (FLuc) activity (PubChem AIDs 2309) we first illustrate and compare the Structural Dynamics Response (SDR) assay vs. the standard functional FLuc enzyme assay (2). Secondly, we show the specificity and sensitivity of the SDR for the Abelson tyrosine kinase (ABL1) compared to the serine/threonine protein kinase A, using an enriched chemical library of 128 compounds selected, in part, for activity annotated with ABL1 kinase activity using the Pharos database (3).
(1) A. S. Dixon et al., NanoLuc Complementation Reporter Optimized for Accurate Measurement of Protein Interactions in Cells. ACS Chem Biol 11, 400-408 (2016).
Chemistry & Biology, 19, 1060 - 1072 (2012).
(3) K. J. Kelleher et al., Pharos 2023: an integrated resource for the understudied human proteome. Nucleic Acids Res 51, D1405-D1416 (2023).
PROTOCOL TABLE (as described by Inglese J, Shamu CE and Guy RK. 2007)
SEQUENCE No. (e.g., 1, 2, 3, etc.); […] (e.g., C. elegans, Compounds, Incubation, Read, etc.); VALUE and DESCRIPTION.
1. Reagent. Dispense 4 uL PKA-N-HiBiT enzyme per well at a final enzyme concentration of 10 nM in buffer with 87.5 uM ATP (functional assay) into columns 2-48 of four replicate Greiner 1536-well white,solid bottom high base, medium plates per assay. Dispense respective buffer without enzyme at 4 uL/well in column 1 of assay plates using BioRaptr 2.
2. Compounds. Library compounds added at 23 nL/well by pin transfer. DMSO neutral control and H-89 positive control added at 25 nL/well, transfer by Mosquito dispenser.
3. Incubation. Incubate enzyme and compounds at room temperature for 30 min, protect from light.
4. Reagent. (Functional assay) Transfer 25 nL of kemptide peptide substrate to each well of four replicate kinase assay plates with Mosquito dispenser.
5. Incubation. (Functional assay) Kinase Enzyme incubated with peptide substrate for 3 h at room temperature, protected from light.
6. Reagent. (Functional assay) Add 4 uL/well of Kinase-Glo Plus reagent (Promega) to kinase activity assay plates.
7. Detector. (Functional assay) Luminescence measured using CCD-based camera (ViewLux) with settings as follows: Exposure, 1 sec; Gain, High; Speed, Slow; Binning, 2X.
Inglese J, Shamu CE and Guy RK, Reporting data from high throughput screening of small molecule libraries, Nature Chemical Biology, 2007, 3(8): 438-441. doi.org/10.1038/nchembio0807-438.
With `O=C(NCCCNc1nc(Nc2ccc(N3CCOCC3)cc2)ncc1C1CC1)C1CCC1` the Potency was “inactive”. With `O=[N+]([O-])O[C@H]1CO[C@H]2[C@@H]1OC[C@H]2O[N+](=O)[O-]` the Potency was “inactive”. For `CCNC(=O)C[C@@H]1N=C(c2ccc(Cl)cc2)c2cc(OC)ccc2-n2c(C)nnc21`, the Potency was “inactive”. `C/C(O)=C(\C#N)C(=O)Nc1cc(Br)ccc1Br` was tested, and the Potency was “inactive”. `N#Cc1cn([C@@H]2O[C@H](CO)[C@H](O)[C@@H]2O)c2ncnc(N)c12` was tested, and the Potency was “inactive”. In the case of `Cc1[nH]nc2ccc(-c3cncc(OC[C@@H](N)Cc4c[nH]c5ccccc45)c3)cc12`, the Potency is reported as 2010 nM (active).
